Bioassay records: PubChem BioAssay, National Center for Advancing Translational Sciences (NCATS)
This is a sample that favours compounds with a hit; in the whole collection about 5.2% have one here.
FBPA coupling cs: coupling enzyme interference in Giardia aldolase counter-screen; coupling enzyme system counterscreen, AmpLite Red fluorescence; activity change, negative = inhibition, % at 58.2 µM, hits read low; 0.67% of 290,000 active; AID 2472; in the data active = activity change below about -30%
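Activity here indicates interference with the coupling reaction, not aldolase inhibition. Compounds at 57.5 uM final met coupling enzymes for 10 min at RT; substrate and AmpLite Red detection followed, with a 525/598 nm fluorescence read after 20 min.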
Tau fluor cs: counter-screen for tau fibril formation inhibitors. 0.93% of 280,000 active. AID 1463. Potency, µM (top dose mostly 57.7 µM). tau K18 P301L Alexa594 fluorescence, heparin fibrillization; also: nearly all actives have a fitted effect of over 55% in size
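Human K18 P301L tau (15 uM unlabeled plus 0.24 uM Alexa 594-labeled, final) in 100 mM sodium acetate pH 7 was mixed with compound and 20 uM heparin and incubated 6 hr at 37 C.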
Tau ThT inhib: tau fibrillization inhibition (ThT binding). P10636. recombinant tau K18 P301L, heparin-induced fibrillization, ThT fluorescence. Potency, µM (series often up to 57.4 µM), usual class: inhibitors. 2.1% of 270,000 active; also: nearly all actives have a fitted effect of over 55% in size
Target sequence (P10636 561-689 P618L limits assumed): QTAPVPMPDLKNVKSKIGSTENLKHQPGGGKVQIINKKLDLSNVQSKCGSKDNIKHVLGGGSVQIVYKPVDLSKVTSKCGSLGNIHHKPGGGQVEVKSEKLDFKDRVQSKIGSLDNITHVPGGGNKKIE
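Fibril formation assay: tau K18 P301L at 15 uM with trace Alexa 594 label, heparin inducer 20 uM, pH 7 sodium acetate buffer, 37 C for 6 hr; endpoint ThT signal.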
Tau FP inhib: tau fibrillization inhibition (FP); P10636; K18 P301L tau heparin fibrillization, Alexa594 FP, 6 h; Potency, µM (titrated, usually from 57.7 µM), hits mostly inhibitors; 0.39% of 280,000 active; AID 1468; also: nearly all actives have a fitted effect of over 55% in size
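Compound effects on tau fibrillization are measured by Alexa 594 fluorescence polarization (ex 555, em 632 nm). K18 P301L tau is used at 15 uM with 0.24 uM labeled tracer, and 20 uM heparin induces aggregation over 6 hr at 37 C.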
Sfp inh: Sfp phosphopantetheinyl transferase inhibition | Potency, µM, usual class: inhibitors | Biochemical Sfp PPTase activity, qHTS | 3.5% of 310,000 active;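 also: the enzyme is Sfp with the accession as filed and its product quenches rhodamine fluorescence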
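Fluorescence-quenching assay: 15 nM Sfp-PPTase preincubated 15 min at room temperature with compound, then 5 uM rhodamine-CoA and 12.5 uM BHQ-2-labelled YbbR peptide added. Fluorescence (ex 525/em 598 nm) read at start and after 30 min; difference gives rate.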
Large screens that a line does not name were inactive; ! = not active in a repeat; [ ] = dose if it differs, or a comment. Unless noted, calls follow the shape of the dose curve; as a rule, active = well fitted curve in the direction sought with a large enough effect; inconclusive = small, poorly fitted or top-dose-only effect, or another doubt; inactive = no such curve, though single readings can be large; an effect the other way counts as inactive or inconclusive.

CCOc1cc(C=C2C(=O)NC(=O)NC2=O)ccc1OCC(=O)N1CCOCC1	Tau ThT inhib inconclusive, Tau FP inhib inconclusive, Sfp inh inconclusive
COc1ccc(NC2=NC(C)(C)CS2)cc1	Sfp inh 56µM
O=C1NC(=O)C(=Cc2ccc(-c3ccc(F)cc3O)o2)C(=O)N1	Sfp inh 50µM (no result: Tau fluor cs, Tau ThT inhib, Tau FP inhib)
CCCCCCCCCCCCC/C=C/[C@@H](O)[C@@H](N)COP(=O)([O-])OCC[N+](C)(C)C	Sfp inh inconclusive
C=CC[N+]1(C)CCC23c4c5ccc(O)c4O[C@H]2C(=O)CC[C@@]3(O)C1C5 (some centres undefined)	Sfp inh 56µM (no result: FBPA coupling cs)
O=C1NC(=O)C(=Cc2ccc(-c3ccc(S(=O)(=O)N4CCOCC4)cc3)o2)C(=O)N1	Sfp inh 8.9µM (no result: Tau fluor cs, Tau ThT inhib, Tau FP inhib)
COc1cc(C=C2C(=O)NC(=O)NC2=O)ccc1OS(=O)(=O)c1ccccc1[N+](=O)[O-]	Sfp inh 50µM (no result: Tau fluor cs, Tau ThT inhib, Tau FP inhib)
Cc1cc(C=C2C(=O)NC(=S)NC2=O)c(C)n1C1CCCC1	Tau ThT inhib 16µM, Sfp inh 40µM
C[C@@H]1C[C@@H]2[C@H]([C@H]3C=C(COC(=O)c4ccccc4)[C@@H](O)[C@]4(O)[C@@H](O)C(OC(=O)c5ccccc5)=C[C@@]14C3=O)C2(C)C	none (no result: Tau fluor cs, Tau ThT inhib, Tau FP inhib)
Nc1cncc(C(=O)O)c1	FBPA coupling cs -31!, Sfp inh 79µM!
CCOc1cc(/C=N/NC(=O)c2cccs2)ccc1OC(=O)N1CCOCC1	Tau ThT inhib inconclusive
CCOC(=O)c1c(C)[nH]c(C)c1S(=O)(=O)NCC(=O)N1CCN(c2cc(Cl)ccc2C)CC1	Tau fluor cs inconclusive (no result: FBPA coupling cs, Sfp inh)
COc1cccc(-c2nn(Cc3ccccc3)cc2C(=O)O)c1	none (no result: Tau fluor cs, Tau ThT inhib, Tau FP inhib)
COc1ccc(S(=O)(=O)NCCc2sc3nc(-c4ccc(C)cc4)nn3c2C)cc1F	Tau FP inhib inconclusive (no result: FBPA coupling cs, Sfp inh)
CNC(=S)N(C)CCc1cc2c(c(OC)c1C=C1C(=O)NC(=O)NC1=O)OCO2	Tau ThT inhib inconclusive, Sfp inh inconclusive
CC1(C)C[C@H]2C=C(C=O)[C@]3(C=O)C[C@]3(C)[C@H]2C1	Tau ThT inhib 14µM, Tau FP inhib inconclusive, Sfp inh inconclusive
COc1ccc(CN2C(=O)CC(=O)NC2=O)cc1	Tau ThT inhib 25µM, Tau FP inhib inconclusive
NC(=O)CF	none (no result: Tau fluor cs, Tau ThT inhib, Tau FP inhib)
O=C(Nc1ccc(OC(F)(F)F)cc1)C1CCN(S(=O)(=O)c2cccs2)CC1	Tau FP inhib inconclusive (no result: FBPA coupling cs, Sfp inh)
CCN1C(=O)/C(=C\c2ccc([N+](=O)[O-])s2)C(=O)NC1=S	FBPA coupling cs -40, Tau fluor cs inconclusive, Tau ThT inhib 3.5µM, Tau FP inhib inconclusive, Sfp inh 10µM
CCCCCCCCCCCCCC(=O)O[C@@H]1[C@@H](C)[C@@]2(O)[C@H](C=C(CO)C[C@]3(O)C(=O)C(C)=C[C@@H]23)[C@@H]2C(C)(C)C12OC(C)=O (some centres undefined)	Tau ThT inhib inconclusive (no result: FBPA coupling cs)
NC(N)=N/N=C/c1c(Cl)cccc1Cl	Sfp inh 100µM!
COc1cc(C=C2C(=O)NC(=O)NC2=O)cc(OC)c1OC	Tau ThT inhib inconclusive, Sfp inh 32µM
CCCCC/C=C\C/C=C\C/C=C\C/C=C\CCCC(=O)Nc1ccc(O)cc1	Tau fluor cs 14µM[quencher], Tau ThT inhib inconclusive, Tau FP inhib inconclusive
CCCCC/C=C\C/C=C\C/C=C\C/C=C\CCCC(=O)OCCN	Tau ThT inhib inconclusive, Sfp inh 63µM
COc1ccc(NC2=NCC(C)S2)cc1 (centres undefined)	none
COc1ccc(N2C(=O)CC(=O)NC2=O)cc1	Tau ThT inhib inconclusive, Sfp inh inconclusive
COCCN1C(=O)/C(=C/c2c(OC)cc(OC)cc2OC)C(=O)N(c2ccccc2)C1=O	none
CN1C(=O)C(=Cc2ccc(Sc3ccccc3)o2)C(=O)N(C)C1=O	Tau fluor cs inconclusive, Tau ThT inhib inconclusive
CCOc1cc(C=C2C(=O)NC(=O)NC2=O)ccc1OS(=O)(=O)c1ccccc1	Tau ThT inhib inconclusive, Sfp inh 50µM
CCCCC/C=C\C/C=C\C/C=C\C/C=C\CCCC(=O)NCCc1ccc(O)c(O)c1	Tau fluor cs inconclusive, Tau ThT inhib inconclusive, Tau FP inhib inconclusive, Sfp inh 45µM!
CCCCC/C=C\C/C=C\C/C=C\C/C=C\CCCC(=O)NCC(=O)O	Tau ThT inhib inconclusive, Sfp inh 79µM!
Cc1c(C=C2C(=O)NC(=O)NC2=O)c(=O)n(-c2ccccc2)n1C	Tau ThT inhib inconclusive
C[C@H](NC(=O)[C@@H](N)Cc1ccc(O)cc1)C(=O)NCC(=O)N(C)[C@@H](Cc1ccccc1)C(=O)NCCO	none (no result: FBPA coupling cs)
CN1CCN(c2ccc([N+](=O)[O-])c3no[n+]([O-])c23)CC1	Tau fluor cs inconclusive, Tau ThT inhib 13µM, Tau FP inhib inconclusive
O=c1[nH]c(=O)n(C2CCCCC2)c(O)c1C1NCCc2ccccc21 (centres undefined)	Tau fluor cs inconclusive, Tau ThT inhib inconclusive, Tau FP inhib inconclusive, Sfp inh 35µM
CCCCC/C=C\C/C=C\C/C=C\C/C=C\CCCC(=O)NCc1ccoc1	Tau ThT inhib 22µM, Tau FP inhib inconclusive, Sfp inh 22µM
COc1cc(/C=C2/C(=O)N(c3ccccc3)N=C2C)ccc1OS(=O)(=O)c1ccccc1	FBPA coupling cs -42, Tau fluor cs inconclusive, Tau ThT inhib 14µM
C[C@@H]1CC[C@H]2[C@H](C)[C@H]3CC[C@@]4(O)[C@@H]5CC(=O)[C@H]6CC(=O)CC[C@]6(C)[C@H]5C[C@H]4[C@@H]3CN2C1	none (no result: Tau fluor cs, Tau ThT inhib, Tau FP inhib)
C=CCN1CC[C@]23c4c5ccc(O)c4O[C@@H]2C(=O)CC[C@]3(O)[C@H]1C5	none
O=C(Nc1cccc(F)c1)N1CCCC2(CCN(C(=O)Oc3ccccc3)CC2)C1	none (no result: Tau fluor cs, Tau ThT inhib, Tau FP inhib)
CCCCC/C=C\C/C=C\CCCCCCCCCC(=O)NCCO	none
O=C1NC(=O)C(=Cc2ccc(-c3ccc(Cl)cc3)o2)C(=O)N1	Sfp inh 20µM (no result: Tau fluor cs, Tau ThT inhib, Tau FP inhib)
C=CCN1C(=O)/C(=C/c2ccc(Br)s2)C(=O)NC1=S	Sfp inh 40µM (no result: Tau fluor cs, Tau ThT inhib, Tau FP inhib)
CCCCC/C=C\C/C=C\C/C=C\C/C=C\CCCC(=O)NCCCC(=O)O	Tau ThT inhib inconclusive, Sfp inh inconclusive
CCCCC/C=C\C/C=C\C/C=C\C/C=C\CCCC(N)=O	none
COc1cccc(CNC(=O)CSc2ccc(-c3ccco3)nn2)c1	Sfp inh 22µM
CCCCC/C=C\C/C=C\C/C=C\C/C=C\CCCC(=O)NCCO	Sfp inh 45µM!
CCN(CCO)c1ccc(N=Cc2c(O)n(C)c(=S)[nH]c2=O)cc1	FBPA coupling cs -47, Sfp inh 40µM (no result: Tau ThT inhib)
COc1cc(OC)c(/C=C2/C(=O)Nc3ccccc32)c(OC)c1	Tau ThT inhib inconclusive (no result: FBPA coupling cs, Sfp inh)
O=C1NC(=O)C(=Cc2ccc(N3CCOCC3)cc2)C(=O)N1	Tau ThT inhib inconclusive
O=C1NC(=O)C(=Cc2ccc(Sc3ccccc3)o2)C(=O)N1	Tau ThT inhib inconclusive, Sfp inh 25µM
CCC(=NCc1cccnc1)c1c(O)n(C2CCCCC2)c(=O)[nH]c1=O	none
